This note sets out measurements from PubChem BioAssay (NCATS).

The nature of test [1]: Natriuretic polypeptide receptor (hNpr1) antagonism - Pilot counterscreen GloSensor control cell line (AID 1347045; calls by dose curve; also: series mostly up to about 38 µM). A digest of the protocol: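 The SNP-driven cGMP luminescence signal (50 uM, 20 min, room temperature) was measured in GloSensor HEK293 control cells. Compounds were tested as a LOPAC titration series and preincubated for 30-50 min.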
The target in test [2] is Atrial natriuretic peptide receptor 1 (Homo sapiens) (UniProt P16066). Kind of test: Natriuretic polypeptide receptor (hNpr1) antagonism - Pilot screen (AID 1347049; calls by dose curve;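 also: HEK293 cells with hNpr1 and GloSensor cGMP luciferase stimulated by 0.1 nM hNppA; agonist-evoked cGMP luminescence read 20 min after hNppA addition; series mostly up to about 58 µM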). On the procedure:
In order to identify small molecular compounds that inhibit the hNpr1 receptor we developed a high-throughput assay to measure inhibition of the guanylate cyclase activity of the receptor. cGMP production was measured using a circular permutated Firefly luciferase (FLuc) enzyme functionally linked to the cGMP binding domain of human phosphodiesterase 5 (GloSensor technology pGS-40F, (Fan, F. et al. 2008). The cGMP-sensor was expressed in human embryonic kidney 293 (HEK-293) cells and FLuc activity was measured after stimulation with hNrp agonist peptide. hNrp agonists activates the receptor's associated guanylyl cyclase (GC) domain producing cGMP which then binds to the GloSensor resulting in FLuc activation, the enzymatic activity of which can be measured as bioluminescence with addition of luciferin substrate.
F. Fan, B. F. Binkowski, B. L. Butler, P. F. Stecha, M. K. Lewis, K. V. Wood, Novel genetically encoded biosensors using firefly luciferase. ACS Chem Biol 3, 346-351 (2008).
This assay was initially piloted by testing with a small diversity library of compounds with known pharmacological activity. […]
7. […] GloSensor baseline pre-read luminescence measured using CCD-based camera (Viewlux). […]
10. […] GloSensor post-hNppA luminescence measured using CCD-based camera (Viewlux). […]
1. […] Cells counted with Invitrogen Countess (30,000,000 - 50,000,000 cells/flask). […]

The target of test [3] is Atrial natriuretic peptide receptor 2 (Homo sapiens) (UniProt P20594). Briefly: Natriuretic polypeptide receptor (hNpr2) antagonism - Pilot subtype selectivity assay (AID 1347050; calls by dose curve). A digest of the protocol: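 Luminescence from a genetically encoded cGMP luciferase biosensor in hNpr2-expressing HEK293 cells is read before and 20 min after adding 1 nM hNppC. Test compounds, in interplate 1:5 titrations, are added 30-50 min ahead of the agonist.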

Test [4] concerns the target T1, Tyrosine-protein phosphatase non-receptor type substrate 1 (Homo sapiens) + Leukocyte surface antigen CD47 (Homo sapiens) (UniProt P78324+Q08722). Kind of test: CD47-SIRPalpha protein protein interaction - LANCE assay qHTS validation (AID 1347057; active = well fitted curve in the direction sought with a large enough effect in the signal ratio, with a control signal flat, not every such curve was filed as active; the % refers to the signal ratio; also: series mostly up to about 38 µM). An excerpt:
SIRPalpha is a myeloid cell expressed immunomodulatory receptor that binds the tumor expressed immune checkpoint CD47. Therapeutic disruption of this interaction leads to immune-mediated tumor rejection. This assay was used to quantitate CD47-SIRPalpha binding biochemically and evaluate chemical libraries for novel CD47-SIRPalpha inhibitors. To recapitulate the biological interaction of CD47 and SIRPalpha, we designed expression constructs to produce their recombinant, soluble, extracellular interaction domains. CD47 was produced with an N-terminal 6His tag. SIRPalpha was produced with an N-terminal Avi-Tag for site-specific biotin incorporation. The CD47-SIRPalpha interaction was measured by TR-FRET using affinity tag linked reagents (anti-6His-Eu donor and streptavidin-APC acceptor). SIRPalpha without biotin incorporation was used as a positive control inhibitor.
PROTOCOL TABLE (as described by Miller, T. et al. 2019)
SEQUENCE No. (e.g., 1, 2, 3, etc.); […] (e.g., Cells, Incubation, Reagent, etc.); VALUE and DESCRIPTION.
1a. Reagent. 3 uL CD47-His (12.5 nM) and Anti-His Eu Donor reagent (3 nM) added to respective wells in Assay buffer; white/solid bottom high base, med bind 1536-well plates (Greiner 789075)
1b. Reagent. 2 uL Assay buffer negative control for background fluorescence
2. Reagent. […]

Test [5] has as its target T1, Tyrosine-protein phosphatase non-receptor type substrate 1 (Homo sapiens) + Leukocyte surface antigen CD47 (Homo sapiens). Briefly: CD47-SIRPalpha protein protein interaction - HTRF assay qHTS validation (AID 1347058; active = well fitted curve in the direction sought with a large enough effect in the signal ratio, not every such curve was filed as active; the % refers to the signal ratio; also: series mostly up to about 38 µM). The essentials:
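Soluble extracellular domains (6His-CD47, Avi-tag-biotinylated SIRPalpha) in PBS pH 7.4 with 0.05% IGEPAL CA-630. Compounds were preincubated 30 min at RT with CD47 and anti-His-Eu, then SIRPalpha and SAV-XL665 were added. TR-FRET 665/615 ratio.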

Test [6] shares this target. Kind of test: CD47-SIRPalpha protein protein interaction - Alpha assay qHTS validation (AID 1347059).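 Also: bead proximity luminescence from CD47 binding SIRPalpha after compound preincubation with SIRPalpha.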 The essentials:
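SIRPalpha-biotin 25 nM + cpd, 30 min RT, dark; add CD47-His 12.5 nM, 30 min; add Ni-NTA/SAV beads 10 ug/mL, 30 min; AlphaScreen. Buffer PBS pH 7.4 + 0.05% IGEPAL CA-630. Non-biotinylated SIRPalpha as control inhibitor.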

Test [7] concerns the target Parathyroid hormone/parathyroid hormone-related peptide receptor (Homo sapiens) (UniProt Q03431). Kind of test: qHTS for PTHR1 Agonists: Optimization Screen against the NCGC LOPAC library (AID 1347079).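 Also: GloSensor cAMP luminescence in HEK-293 GP2 cells expressing human PTHR1 with IBMX.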 The essentials:
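Signal increase flags agonism. GP2 cells, derived from HEK-293, express human PTHR1 and a GloSensor cAMP construct.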

Test [8] can be described thus: P-glycoprotein substrates identified in KB-8-5-11 adenocarcinoma cell line, qHTS therapeutic library screen (AID 1346987). Also: nearly all actives have a fitted effect of over 65% in size. Also: potency is read from the fitted curve at half-maximal effect. The essentials:
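Human cervical adenocarcinoma KB-8-5-11 cells, selected in colchicine to over-express P-gp and assayed without it, were exposed for 72 h to titrated compounds. An ATP-based luminescent viability signal gave AC50.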

Test [9] is described as follows: NS1 protein of Zika virus - qHTS assay to identify small molecule inhibitors in human HEK 293 cells (AID 1347053). Also: nearly all actives have a fitted effect of over 55% in size. Also: potency is read from the fitted curve at half-maximal effect. The essentials:
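Compound-treated (1 h pre-infection) HEK 293 cells infected with ZIKV MR766, MOI = 0.5; after 24 h at 37 C, NS1 read by TR-FRET; data normalized to uninfected and infected controls.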

Test [10] in a line: qHTS of pediatric cancer cell lines to identify multiple opportunities for drug repurposing: Primary screen for TC32 cells (AID 1347089). Also: nearly all actives have a fitted effect of over 60% in size. Also: potency is read from the fitted curve at half-maximal effect. The essentials:
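qHTS, TC32, 48 h drug treatment, CellTiter-Glo luminescence as a proxy for metabolically active cells; primary top concentration 46 µM (MIPE 11-pt, NPC 8-pt); confirmatory 11-pt.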

Several values for one entry are separate records, joined by “and”; a condition that tells them apart may be missing. Identical values can stand only once. Results filed as inconclusive are left out. Where a structure was tested more than once in an assay, its records may differ in their call. Activity calls are given as the source filed them. Unless noted, calls follow the shape of the dose curve; as a rule, active = well fitted curve in the direction sought with a large enough effect; inconclusive = small, poorly fitted or top-dose-only effect, or another doubt; inactive = no such curve, though single readings can be large; an effect the other way counts as inactive or inconclusive.

T1 sequence (P78324 whole entry, looked up): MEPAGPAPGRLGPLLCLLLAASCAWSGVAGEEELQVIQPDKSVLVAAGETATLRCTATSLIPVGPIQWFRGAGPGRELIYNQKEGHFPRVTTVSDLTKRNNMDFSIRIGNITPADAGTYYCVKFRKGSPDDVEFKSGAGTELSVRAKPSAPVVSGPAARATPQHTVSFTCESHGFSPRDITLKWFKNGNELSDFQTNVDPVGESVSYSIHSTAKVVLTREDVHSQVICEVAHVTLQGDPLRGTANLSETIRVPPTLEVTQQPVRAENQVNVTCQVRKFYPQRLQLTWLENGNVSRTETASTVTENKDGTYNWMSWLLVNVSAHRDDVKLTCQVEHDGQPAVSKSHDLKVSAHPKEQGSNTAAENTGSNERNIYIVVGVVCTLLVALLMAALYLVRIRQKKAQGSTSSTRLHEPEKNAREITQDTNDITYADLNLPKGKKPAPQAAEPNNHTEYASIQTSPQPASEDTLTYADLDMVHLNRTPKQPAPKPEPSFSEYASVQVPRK
T1 sequence (Q08722 whole entry, looked up): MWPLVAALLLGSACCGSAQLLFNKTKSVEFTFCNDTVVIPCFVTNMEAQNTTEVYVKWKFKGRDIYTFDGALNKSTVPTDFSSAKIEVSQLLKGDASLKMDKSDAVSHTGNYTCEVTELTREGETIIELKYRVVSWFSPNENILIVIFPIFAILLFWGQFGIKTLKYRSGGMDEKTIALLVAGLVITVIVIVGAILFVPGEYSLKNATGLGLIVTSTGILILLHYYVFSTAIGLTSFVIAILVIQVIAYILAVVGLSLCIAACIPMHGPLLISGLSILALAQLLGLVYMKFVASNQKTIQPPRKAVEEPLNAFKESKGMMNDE
Parathyroid hormone/parathyroid hormone-related peptide receptor (Homo sapiens), sequence (Q03431 whole entry, looked up): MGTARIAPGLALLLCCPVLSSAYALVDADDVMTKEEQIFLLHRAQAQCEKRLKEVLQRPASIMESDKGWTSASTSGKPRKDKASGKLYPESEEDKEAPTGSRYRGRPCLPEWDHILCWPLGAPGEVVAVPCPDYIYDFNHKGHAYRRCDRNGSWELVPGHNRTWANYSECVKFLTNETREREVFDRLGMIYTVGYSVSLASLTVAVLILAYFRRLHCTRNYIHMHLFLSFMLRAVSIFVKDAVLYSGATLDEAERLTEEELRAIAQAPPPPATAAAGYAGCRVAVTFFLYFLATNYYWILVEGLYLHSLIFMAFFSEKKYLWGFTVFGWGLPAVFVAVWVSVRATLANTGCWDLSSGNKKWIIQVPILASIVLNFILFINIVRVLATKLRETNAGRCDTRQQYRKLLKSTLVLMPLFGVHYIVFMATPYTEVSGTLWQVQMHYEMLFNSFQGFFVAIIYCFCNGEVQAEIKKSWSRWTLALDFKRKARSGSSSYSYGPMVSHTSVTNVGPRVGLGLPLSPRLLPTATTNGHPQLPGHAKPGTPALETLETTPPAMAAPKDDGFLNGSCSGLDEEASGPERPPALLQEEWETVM
Atrial natriuretic peptide receptor 2 (Homo sapiens), sequence (P20594 whole entry, looked up): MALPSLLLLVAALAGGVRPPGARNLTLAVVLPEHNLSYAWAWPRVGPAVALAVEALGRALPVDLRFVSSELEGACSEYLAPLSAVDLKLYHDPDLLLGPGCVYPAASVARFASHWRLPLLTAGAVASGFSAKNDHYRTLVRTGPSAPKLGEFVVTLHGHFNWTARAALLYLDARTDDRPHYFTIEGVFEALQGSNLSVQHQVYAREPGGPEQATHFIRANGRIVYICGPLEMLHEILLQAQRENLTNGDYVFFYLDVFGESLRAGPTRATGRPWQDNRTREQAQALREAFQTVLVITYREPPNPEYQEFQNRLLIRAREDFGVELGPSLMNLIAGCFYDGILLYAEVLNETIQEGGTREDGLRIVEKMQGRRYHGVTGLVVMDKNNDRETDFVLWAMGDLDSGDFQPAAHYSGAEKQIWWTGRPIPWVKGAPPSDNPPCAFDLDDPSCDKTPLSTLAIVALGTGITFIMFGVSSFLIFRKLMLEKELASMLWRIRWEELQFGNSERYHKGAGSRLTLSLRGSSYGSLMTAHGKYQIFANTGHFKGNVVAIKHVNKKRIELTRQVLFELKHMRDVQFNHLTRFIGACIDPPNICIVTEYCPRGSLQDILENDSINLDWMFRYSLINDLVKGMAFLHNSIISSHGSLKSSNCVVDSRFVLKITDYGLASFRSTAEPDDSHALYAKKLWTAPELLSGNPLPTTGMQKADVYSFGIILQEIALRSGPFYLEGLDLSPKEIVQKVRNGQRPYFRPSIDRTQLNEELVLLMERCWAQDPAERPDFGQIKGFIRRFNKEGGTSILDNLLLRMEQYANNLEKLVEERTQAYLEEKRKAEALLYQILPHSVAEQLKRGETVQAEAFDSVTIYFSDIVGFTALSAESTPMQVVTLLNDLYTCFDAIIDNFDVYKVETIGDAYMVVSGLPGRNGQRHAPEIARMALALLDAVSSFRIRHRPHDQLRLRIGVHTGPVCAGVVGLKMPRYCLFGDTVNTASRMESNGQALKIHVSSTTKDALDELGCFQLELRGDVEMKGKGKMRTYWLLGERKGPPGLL
Atrial natriuretic peptide receptor 1 (Homo sapiens), sequence (P16066 whole entry, looked up, the tested form may be a part): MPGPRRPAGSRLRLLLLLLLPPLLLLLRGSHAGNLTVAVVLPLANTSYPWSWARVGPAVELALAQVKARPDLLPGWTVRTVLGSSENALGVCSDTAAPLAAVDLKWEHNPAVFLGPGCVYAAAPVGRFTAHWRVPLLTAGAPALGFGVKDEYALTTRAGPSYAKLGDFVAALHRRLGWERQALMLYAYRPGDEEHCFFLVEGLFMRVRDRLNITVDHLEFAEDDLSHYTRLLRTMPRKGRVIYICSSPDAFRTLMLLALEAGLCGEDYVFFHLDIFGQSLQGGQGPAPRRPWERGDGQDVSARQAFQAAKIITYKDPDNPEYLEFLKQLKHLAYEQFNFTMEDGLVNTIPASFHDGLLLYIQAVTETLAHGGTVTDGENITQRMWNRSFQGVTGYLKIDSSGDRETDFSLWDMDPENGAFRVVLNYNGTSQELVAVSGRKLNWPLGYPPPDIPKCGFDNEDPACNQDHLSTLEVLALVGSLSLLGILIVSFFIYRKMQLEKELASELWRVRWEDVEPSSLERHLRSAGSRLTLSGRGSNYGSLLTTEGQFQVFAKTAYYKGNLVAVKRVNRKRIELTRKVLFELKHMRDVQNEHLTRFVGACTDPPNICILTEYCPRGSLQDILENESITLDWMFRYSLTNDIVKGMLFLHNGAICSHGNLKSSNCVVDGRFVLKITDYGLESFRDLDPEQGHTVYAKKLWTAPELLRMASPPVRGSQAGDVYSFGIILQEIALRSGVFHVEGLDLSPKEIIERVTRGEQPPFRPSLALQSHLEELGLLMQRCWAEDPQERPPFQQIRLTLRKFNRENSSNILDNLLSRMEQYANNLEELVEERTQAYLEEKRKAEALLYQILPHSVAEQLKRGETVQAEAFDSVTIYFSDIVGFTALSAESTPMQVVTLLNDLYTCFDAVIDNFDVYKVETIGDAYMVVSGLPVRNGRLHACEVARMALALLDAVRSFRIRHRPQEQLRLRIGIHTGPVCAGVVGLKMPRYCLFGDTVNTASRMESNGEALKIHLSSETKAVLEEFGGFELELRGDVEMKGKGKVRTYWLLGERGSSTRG

As to `C=CCc1cccc(C=NNC(=O)CN2CCN(Cc3ccccc3)CC2)c1O`, the result in test [1], in test [2], in test [3], in [4], in [5] and in test [6] was inactive. In addition, the outcome in [7] was inactive.

Consider `C[C@H]1O[C@@H](n2cc(F)c(=O)[nH]c2=O)[C@H](O)[C@H]1O`, for which the compound was called inactive in test [1], in test [2], in [3] and in test [7].

Take `C[C@H]1[C@H](O)O[C@@H]2O[C@@]3(C)CC[C@@H]4[C@H](C)CC[C@@H]1[C@@]24OO3`: the Potency in test [8] is 18.7 µM (active); in test [9] it was 26.4 µM (active).

Take `CN1C(=O)C[C@H](C(=O)N[C@@H](Cc2cnc[nH]2)C(=O)N2CCC[C@@H]2C(N)=O)NC1=O`: the Potency entry in [8] and in test [9] was “inactive” in each case.

On to `C[C@]12C=CC(=O)C=C1CC[C@@H]1[C@@H]2[C@@H](O)C[C@@]2(C)[C@@H]1CC[C@]2(O)C(=O)CO`, for which the Potency entry in [8], in [9] and in test [10] was “inactive” each time.

Regarding `CC(C)n1c(C=C[C@H](O)C[C@H](O)CC(=O)O)c(-c2ccc(F)cc2)c2ccccc21`, the Potency in [8] is 11.8 µM (active). For the same compound, the Potency result in test [9] is “inactive”.

`Cn1c(=O)c(-c2c(Cl)cccc2Cl)cc2cnc(Nc3cccc(C(=O)O)c3)nc21`: in test [8], the Potency entry is “inactive and 4.61 µM (active)”. Also, the Potency entry in [9] and in [10] was “inactive” in each case.

`NC(=O)c1ccc(N(C(N)=O)c2c(F)cccc2F)nc1-c1ccc(F)cc1F`: the Potency entry in test [8], in [9] and in [10] was “inactive” throughout.

Take `O=C1C(c2c(O)[nH]c3ccccc23)=Nc2ccccc21`: the Potency result in test [8], in test [9] and in test [10] was “inactive” throughout.

Take `CC1(C)CC(=O)c2c(C(F)(F)F)nn(-c3ccc(C(N)=O)c(NC4CCC(O)CC4)c3)c2C1` (configuration not stated): the Potency was 0.418 µM (active) in test [8], 23.5 µM (active) in [9] and 0.208 µM (active) in test [10].

On to `CN1CC(=O)NC1=NC(=O)Nc1cccc(Cl)c1`, for which the Potency result in [8] and in test [9] was “inactive” throughout.

On to `COc1ccc(CCN(C)CCCOc2ccc(S(=O)(=O)c3[nH]c4ccccc4c3C(C)C)cc2)cc1OC`, for which the Potency result in test [8], in test [9] and in test [10] was “inactive” throughout.

As to `CCOC(=O)[C@H](CCc1ccccc1)N[C@@H](C)C(=O)N1CCCC1C(=O)O` (some centres not stated), the Potency entry in test [8], in test [9] and in test [10] was “inactive” in each case.

For `C=C1c2cccc(O)c2C(O)=C2C(=O)[C@@]3(O)C(O)=C(C(N)=O)C(=O)[C@@H](N(C)C)[C@@H]3[C@@H](O)[C@H]12`, the Potency result in test [8] and in test [9] was “inactive” in each case.

For `CC(NCCc1ccc(O)cc1)C(O)c1ccc(O)cc1` (configuration not stated), the Potency result in test [8] and in test [9] was “inactive” each time.

Take `CC1=C(C(=O)Nc2cc3cn[nH]c3cc2F)C(c2ccc(C(F)(F)F)cc2)CC(=O)N1` (configuration not stated): the Potency result in [8], in [9] and in test [10] was “inactive” in each case.
